{
  "source": "the antibiotic and cytotoxicity screens of Wong et al. (2023)",
  "note": "About 3,300 (8.5%) of roughly 39,000 compounds were called active. This is one part of a sample in which actives are shown more often than they occur.",
  "data": [
    {"system": "HepG2", "experiment": "cytotoxicity call (relative viability < 0.9)", "conditions": "10 µM", "values": [
      {"smiles": "O=C(Cc1n[nH]c(=O)[nH]1)NCc1n[nH]c2c1CCCCC2", "cytotoxicity call": "inactive"},
      {"smiles": "Cc1ccccc1S(=O)(=O)N1C[C@@H](O)COC[C@H]2O[C@H](CC(=O)N3CCC(Cc4ccccc4)CC3)CC[C@@H]21", "cytotoxicity call": "active"},
      {"smiles": "C[C@@H]1CCCCO[C@@H](CN(C)C(=O)CCC(F)(F)F)[C@H](C)CN([C@@H](C)CO)C(=O)c2cc(NC(=O)Cc3ccccc3)ccc2O1", "cytotoxicity call": "inactive"},
      {"smiles": "CCS(=O)(=O)N1C[C@]2(CN(C2)C(=O)CN2CCOCC2)c2c(n(c3cc(ccc23)OC)C)[C@H]1CO", "cytotoxicity call": "inactive"},
      {"smiles": "Clc1ccc2c(c1)CCc1cccnc1C2=C1CCNCC1", "cytotoxicity call": "active"},
      {"smiles": "O=C(O)[C@@H]1CCCC[C@@H]1C(=O)N1CCc2ccccc2[C@H]1CN1C(=O)c2ccccc2C1=O.O=C(O)[C@H]1CCCC[C@@H]1C(=O)N1CCc2ccccc2[C@H]1CN1C(=O)c2ccccc2C1=O", "cytotoxicity call": "inactive"},
      {"smiles": "Nc1ncnc2c1ncn2[C@@H]1O[C@H](COP(=O)(O)OP(=O)(O)OP(=O)(O)OP(=O)(O)OC[C@H]2O[C@@H](n3cnc4c(N)ncnc43)[C@H](O)[C@@H]2O)[C@@H](O)[C@H]1O", "cytotoxicity call": "active"},
      {"smiles": "Cc1noc(C)c1NC(=O)Nc1ccc2c(c1)C(=O)N([C@@H](C)CO)C[C@H](C)[C@@H](CN(C)C(=O)C1CCCCC1)OCCCC[C@@H](C)O2", "cytotoxicity call": "inactive"},
      {"smiles": "CCN(CC)CCOC(=O)c1ccc(N)cc1.Cl", "cytotoxicity call": "inactive"},
      {"smiles": "CO[C@@H]1CN(C)C(=O)c2cc(NC(=O)NC3CCCCC3)ccc2OC[C@H](C)N(CCc2ccccc2)C[C@@H]1C", "cytotoxicity call": "inactive"},
      {"smiles": "C[C@H]1CCCCO[C@H](CN(C)C(=O)Nc2ccc(C(F)(F)F)cc2)[C@@H](C)CN([C@@H](C)CO)C(=O)c2cc(NC(=O)NC3CCCCC3)ccc2O1", "cytotoxicity call": "inactive"},
      {"smiles": "O=C(Oc1ccccc1C(=O)O)c1ccccc1O", "cytotoxicity call": "inactive"},
      {"smiles": "Cc1noc(C)c1NC(=O)Nc1ccc2c(c1)C(=O)N([C@H](C)CO)C[C@@H](C)[C@H](CN(C)Cc1ccccc1)OCCCC[C@@H](C)O2", "cytotoxicity call": "inactive"},
      {"smiles": "COc1ccc([C@@H](NC(=O)C2CCN(Cc3ccc(Oc4ccccc4)cc3)CC2)c2ccccc2C)cn1", "cytotoxicity call": "inactive"},
      {"smiles": "CS(=O)(=O)CCNCc1ccc(-c2ccc3ncnc(Nc4ccc(OCc5cccc(F)c5)c(Cl)c4)c3c2)o1", "note": "[listing 2 of 2 here]", "cytotoxicity call": "active"},
      {"smiles": "CO[C@@H]1[C@H](N(C)C(=O)c2ccccc2)C[C@H]2O[C@]1(C)n1c3ccccc3c3c4c(c5c6ccccc6n2c5c31)C(=O)NC4", "cytotoxicity call": "active"},
      {"smiles": "C[C@@H]1CCCCO[C@H](CN(C)S(=O)(=O)c2ccc(F)cc2)[C@H](C)CN([C@@H](C)CO)C(=O)c2cc(NC(=O)CCC(F)(F)F)ccc2O1", "cytotoxicity call": "inactive"},
      {"smiles": "CCCC(=O)Nc1ccc2c(c1)C(=O)N(C)C[C@@H](OC)[C@@H](C)CN(Cc1ccc(-c3ccccn3)cc1)[C@H](C)CO2", "cytotoxicity call": "inactive"},
      {"smiles": "Cc1ccc2c(Br)cc(Br)c(OC(=O)c3ccccc3)c2n1", "cytotoxicity call": "active"},
      {"smiles": "COc1cccc(C#Cc2ccc3c(c2)O[C@H](CN(C)C(C)=O)[C@@H](C)CN([C@H](C)CO)S3(=O)=O)c1", "cytotoxicity call": "inactive"},
      {"smiles": "COc1cccc(-c2ccc3c(c2)O[C@H](CN(C)C(=O)C2CCC2)[C@H](C)CN([C@H](C)CO)S3(=O)=O)c1", "cytotoxicity call": "inactive"},
      {"smiles": "C[C@@H]1CN([C@@H](C)CO)C(=O)c2cc(NC(=O)CCC(F)(F)F)ccc2O[C@@H](C)CCCCO[C@H]1CN(C)Cc1ccc2c(c1)OCO2", "cytotoxicity call": "inactive"},
      {"smiles": "C[C@@H]1CN([C@@H](C)CO)C(=O)c2cccc(NC(=O)Nc3ccc(C(F)(F)F)cc3)c2O[C@H]1CN(C)C(=O)NC1CCCCC1", "cytotoxicity call": "active"},
      {"smiles": "Cc1noc(C)c1S(=O)(=O)Nc1cccc2c1O[C@@H](CN(C)Cc1ccccc1)[C@@H](C)CN([C@H](C)CO)C2=O", "cytotoxicity call": "inactive"},
      {"smiles": "C[n+]1ccc(/C2=C3\\C=CC(=N3)/C(c3cc[n+](C)cc3)=c3/cc/c4[n]3[Fe][n]3c2ccc3/C(c2cc[n+](C)cc2)=C2/C=CC(=N2)\\C=4c2cc[n+](C)cc2)cc1", "cytotoxicity call": "active"},
      {"smiles": "C[C@H](CO)N1C[C@H](C)[C@@H](CN(C)Cc2ccccc2)Oc2ccc(NC(=O)CCCN(C)C)cc2CC1=O", "cytotoxicity call": "inactive"},
      {"smiles": "COC(=O)Cc1csc(CC(N)=O)n1", "cytotoxicity call": "active"},
      {"smiles": "CO[C@@H]1[C@H](O)[C@@H](CO)O[C@H]1n1cc(C)c(N)nc1=O", "cytotoxicity call": "inactive"},
      {"smiles": "C[C@H](CO)N1C[C@H](C)[C@H](CN(C)C(=O)Nc2ccc(C(F)(F)F)cc2)Oc2c(NC(=O)Nc3ccccc3)cccc2C1=O", "cytotoxicity call": "inactive"},
      {"smiles": "CCN(CC)CCNc1ccc(COc2ccccc2/C=C(C)/C=C/C(=O)NO)c2sc3ccccc3c(=O)c12", "cytotoxicity call": "inactive"},
      {"smiles": "C[C@H]1CN([C@@H](C)CO)C(=O)c2cc(NS(=O)(=O)c3cn(C)cn3)ccc2O[C@H]1CN(C)S(=O)(=O)c1ccccc1", "cytotoxicity call": "inactive"},
      {"smiles": "C[C@H]1CN([C@@H](C)CO)C(=O)c2cccc(NS(=O)(=O)c3cn(C)cn3)c2O[C@H]1CN(C)C(=O)Nc1ccc(F)cc1", "cytotoxicity call": "inactive"},
      {"smiles": "C[C@@H]1CN([C@H](C)CO)C(=O)c2cc(NS(=O)(=O)c3ccccc3)ccc2O[C@@H](C)CCCCO[C@@H]1CN(C)C(=O)NC1CCCCC1", "cytotoxicity call": "inactive"},
      {"smiles": "C=C1C[C@@]23CC[C@@H]4[C@@](C)(CCC[C@@]4(C)C(=O)OC)[C@H]2CC[C@@H]1C3", "cytotoxicity call": "inactive"},
      {"smiles": "CCC(NC(C)C)C(O)c1ccc(O)c(O)c1.CS(=O)(=O)O", "note": "(centres undefined)", "cytotoxicity call": "inactive"},
      {"smiles": "CS(=O)(=O)CCNCc1ccc(-c2ccc3ncnc(Nc4ccc(OCc5cccc(F)c5)c(Cl)c4)c3c2)o1", "note": "[listing 1 of 2 here]", "cytotoxicity call": "active"},
      {"smiles": "C[C@@H]1CCCCO[C@H](CN(C)C(=O)c2ccccc2)[C@@H](C)CN([C@H](C)CO)C(=O)c2cc(NC(=O)Nc3ccccc3)ccc2O1", "cytotoxicity call": "inactive"},
      {"smiles": "C[C@@H]1CN([C@H](C)CO)C(=O)c2c(c3ccccc3n2C)-c2ccccc2CO[C@H]1CN(C)Cc1ccc(Oc2ccccc2)cc1", "cytotoxicity call": "inactive"},
      {"smiles": "C[C@@H]1CN([C@@H](C)CO)C(=O)Cc2cc(NC(=O)CCN3CCOCC3)ccc2O[C@@H]1CN(C)C(=O)NC1CCCCC1", "cytotoxicity call": "inactive"},
      {"smiles": "O=C(COP(=O)(O)O)[C@H](O)[C@@H](O)COP(=O)(O)O", "cytotoxicity call": "inactive"},
      {"smiles": "COC(=O)[C@@H](Cc1ccc(-n2cc(C(=O)NO)nn2)cc1)N1CC2=CC(=O)[C@@H](C3CC3)[C@@H]2[C@H]1[C@H](O)Cc1ccccc1", "cytotoxicity call": "inactive"},
      {"smiles": "C[C@@H]1CN([C@H](C)CO)C(=O)c2cc(NS(=O)(=O)c3cn(C)cn3)ccc2O[C@@H]1CN(C)C(=O)Nc1ccccc1", "cytotoxicity call": "inactive"},
      {"smiles": "O=C(O)c1cc(=O)c2ccccc2o1", "cytotoxicity call": "inactive"},
      {"smiles": "Cc1noc(C)c1NC(=O)Nc1ccc2c(c1)C(=O)N([C@H](C)CO)C[C@H](C)[C@H](CN(C)S(=O)(=O)c1ccccc1)OCCCC[C@H](C)O2", "cytotoxicity call": "inactive"}
    ]}
  ]
}
